Compound activity: PubChem, several laboratories
HSF1 inhib = HSF1 inhibition | NIH3T3-HGL HSE-luciferase, MG132-induced, luminescence 8 h; active compounds read low | activity change, negative = inhibition, % at 7.5 µM (by protocol) | actives 0.77% (n = 300,000);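 active = more than half of replicate wells show activity change below -50%, luminescence cut by over half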;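 also: luciferase reports HSF-1 transcriptional activity via heat shock element; 0% = median of DMSO wells and -100% = zero luminescence signal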
NOD2-RIPK2 inh = inhibitors of human NOD2-RIPK2 interaction; O43353; CHO BLA complementation NOD2-RIPK2, CCF4 ratio; inhibition, % at 4.98 µM; actives 0.38% (n = 360,000); AID 624267; in the data active = inhibition above about 21%;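 also: 0% = vehicle only and 100% = reference blocker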
Target sequence (O43353 whole entry, looked up): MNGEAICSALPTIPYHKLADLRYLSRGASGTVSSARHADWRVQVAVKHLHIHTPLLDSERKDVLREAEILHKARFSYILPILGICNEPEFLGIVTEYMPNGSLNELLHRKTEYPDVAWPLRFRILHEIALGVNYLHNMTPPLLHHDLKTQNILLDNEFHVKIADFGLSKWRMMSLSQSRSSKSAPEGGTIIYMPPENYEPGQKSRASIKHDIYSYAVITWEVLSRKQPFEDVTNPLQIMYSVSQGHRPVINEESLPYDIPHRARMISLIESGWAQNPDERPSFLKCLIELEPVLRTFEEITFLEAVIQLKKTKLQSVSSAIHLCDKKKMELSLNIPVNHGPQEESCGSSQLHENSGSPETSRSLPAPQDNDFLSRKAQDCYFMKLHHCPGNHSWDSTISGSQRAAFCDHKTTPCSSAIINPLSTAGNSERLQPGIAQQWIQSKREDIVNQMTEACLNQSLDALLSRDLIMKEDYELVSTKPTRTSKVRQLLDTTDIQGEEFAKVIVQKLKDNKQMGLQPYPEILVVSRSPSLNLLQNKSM
TLR4 MyD88 comp = blocks binding of human TLR4 to MyD88 | HeLa CL3-4 TLR4/MyD88 BLA complementation, FRET ratio | inhibition, % at 8.4 µM | actives 0.18% (n = 200,000); in the data active = inhibition above about 25%;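 also: 0% = vehicle and 100% = reference inhibitor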
TLR9-MyD88 inh = blocks human TLR9 binding to MyD88; Q9NR96+Q99836; CHO BLA complementation TLR9-MyD88, CCF4 FRET ratio; inhibition, % at 4.98 µM; actives 0.21% (n = 340,000);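 active = inhibition above the mean over all tested compounds plus 3 SD, cut at about 21% in these data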;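 also: 0% = DMSO only wells and 100% = clavulanate BLA inhibitor control wells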
HSF-1 act = increases HSF-1 driven luciferase reporter signal; actives 1.7% (n = 300,000); AID 504408; NIH3T3-HGL HSF-1 luciferase reporter, MG132, 8 h; 100% = twice DMSO control signal; activation, % at 9 µM;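 active = mean replicate activation of at least 50% with a set share of replicates each reaching 50%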;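 also: 0% = median of the neutral control wells and 100% = twice that signal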
NOD2-RIPK2 conf = confirmation of human NOD2-RIPK2 interaction inhibitors; shares compounds with NOD2-RIPK2 inh; CHO cells, NOD2-RIPK2 BLA complementation, CCF4 FRET; inhibition, % at 4.98 µM; actives 70% (n = 1,200);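 active = mean inhibition across replicates above a set limit taken from the earlier primary screen, cut at about 21% in these data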;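 also: 0% = DMSO-only wells and the high end = clavulanate BLA-blocked wells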
BLA counter = NOD2-RIPK2 counterscreen BLA reporter activity. AID 624371. shares compounds with NOD2-RIPK2 inh. CHO BLA reporter, CCF4 FRET ratio. actives 57% (n = 1,200). inhibition, % at 4.98 µM;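 active = mean inhibition above the low-control mean inhibition plus three low-control SD, cut at about 11% in these data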;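 also: 0% = DMSO only wells and 100% = clavulanate high control wells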
Starred values were filed as active, the others as inactive; ? = inconclusive; . = no result shown. In the library only some 2.4% were active in any assay of this set; here they are far more common.

SMILES	HSF1 inhib	NOD2-RIPK2 inh	TLR4 MyD88 comp	TLR9-MyD88 inh	HSF-1 act	NOD2-RIPK2 conf	BLA counter
CC(=O)OC1CC(C)N(C(=O)c2ccccc2)c2ccc(C)cc21 (centres undefined)	4.3	0.1	2.3	4.6	10.2	.	.
CCCCCNC(=O)C(CCc1ccccc1)n1c(=O)c(-c2cc3ccccc3[nH]2)nc2ccccc21 (centres undefined)	.	43.9*	.	.	.	41.3*	66.0*
O=C1Nc2ccccc2/C1=C\C(=O)c1ccccc1	12.4	29.6*	.	1.0	41.9	29.3*	-2.3
O=C1[C@H]2[C@@H](c3ccc(C(F)(F)F)cc3)N[C@]3(CCCN(Cc4ccc(F)cc4)C3=O)[C@H]2C(=O)N1Cc1ccccc1	.	-4.6	.	-0.1	.	.	.
CC(C)(C)NC(=O)C(c1ccnc2ccccc12)n1c(=O)c(-c2cc3ccccc3[nH]2)nc2ccccc21 (centres undefined)	.	49.3*	.	.	.	45.6*	65.5*
CCOC(=O)[C@]12CCC=C1N(Cc1ccc3c(c1)OCO3)C(=O)[C@H](CC(=O)NCCCN1CCCC1=O)C2	.	-2.7	.	.	.	.	.
CCOC(=O)N1CCN(C(=O)C2CCN(C(=O)c3ccccc3C)CC2)CC1	.	21.7*	.	14.0	.	71.1*	17.6*
CCN(CC)c1ccc(C(=C2C=CC(=[N+](CC)CC)C=C2)c2ccc(N(CC)CC)cc2)cc1	.	41.0*	.	18.1	.	49.3*	-7.4
N#Cc1ccc(C(=O)Nc2cc(C3CC3)nn2-c2ccccc2)cc1	-0.8	7.4	.	-1.1	-11.6	.	.
COc1ccc(OC)c2sc(N(CCN(C)C)C(=O)/C=C/c3cccs3)nc12	-0.4	21.1*	.	-13.3	4.4	37.5*	8.3
Cc1cc(N2CCN(C)CC2)ccc1NC(=O)c1c2c(nc3ccccc13)CCN(Cc1ccccc1)C2	-0.6	34.1*	-15.8	-59.1	25.0	46.6*	9.4
CCCNC(=O)COC(=O)c1ccccc1OCC(=O)Nc1ccc(Br)cc1	5.1	0.4	-18.6	2.0	-2.3	.	.
COc1ccc(CCNC(=O)COc2cccc(-n3cnnn3)c2)cc1	.	2.5	.	-2.1	.	.	.
CCNC(=S)Nc1cccc(S(=O)(=O)NC2=NCCC2)c1	0.4	-4.4	-10.9	-5.0	-5.7	.	.
CCCN1C(=O)S/C(=C\c2ccc(N3CCOCC3)o2)C1=O	67.8	24.9*	19.0	19.3	92.6*	12.7	7.0
CC1CCN(S(=O)(=O)c2ccc(NC(=O)c3ccncc3)cc2)CC1	0.0	-13.6	.	7.0	-2.7	.	.
O=C(COC(=O)c1ccccc1C(=O)c1ccc(Cl)c([N+](=O)[O-])c1)NC1CC1	28.5	49.0*	17.9	13.8	?	56.1*	9.0
CCCCCN(C(=O)CCC(=O)OCCOc1ccccc1Cl)c1c(N)n(CCCC)c(=O)[nH]c1=O	9.9	-5.4	.	-13.8	12.1	.	.
CC(C)(C)NC(=O)C(C1CC1)n1c(=O)c(-c2cc3ccccc3[nH]2)nc2ccccc21 (centres undefined)	.	41.8*	.	.	.	39.3*	61.5*
O=C(c1ccccc1)c1sc(Nc2ccc3c(c2)OCO3)nc1-c1ccccc1	.	21.3*	.	.	.	20.3	25.5*
Cc1cn2nc(N)c3ccccc3c2n1	.	37.0*	-4.4	0.9	.	-3.8	1.9
CCN(Cc1ccccc1)C(=O)Cc1c[nH]c2ccccc12	0.8	0.6	.	4.2	-1.1	.	.
Nc1ccc2c(c1)C(=O)c1ccccc1C2=O	-7.2	-7.1	.	4.6	1.1	.	.
COc1ccc(C(C(=O)NCc2ccccc2)n2c(=O)c(-c3cc4ccccc4[nH]3)nc3ccccc32)cc1 (centres undefined)	.	43.5*	.	.	.	39.9*	63.8*
CC(Sc1nnc(Nc2ccccc2F)s1)C(=O)NC1CC1 (centres undefined)	.	-6.8	.	5.5	.	.	.
O=C(NNC(=O)c1ccc([N+](=O)[O-])o1)c1ccccc1	2.1	-1.0	11.8	0.8	-10.8	.	.
O=C(NCc1ccccc1)C(c1ccccc1F)n1c(=O)c(-c2cc3ccccc3[nH]2)nc2ccccc21 (centres undefined)	.	53.2*	.	.	.	48.1*	69.7*
